Source: PubChem BioAssay
HEK293 tox: cytotoxicity in counter-screen for GLP-1R inverse agonists. HEK293 cAMP-luciferase reporter cells, luminescence, 24 h. Potency, µM (highest dose often 38.3 µM), inactives show at the highest dose activity change, negative = inhibition, most hits filed as inhibitors. hit rate 0.13% among 410,000. AID 624418;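 further: loss of luciferase light is scored as toxicity; on the % scale 0 is the no-effect control and ±100 the full control effect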
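A 23 nL compound transfer followed 12 hours of cell culture at 37 deg C; exposure then lasted 24 hr. Luciferase assay detection reagent was dispensed and plates read for luminescence after a 12 min room-temperature wait.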
Tb PFK inh: T. brucei PFK enzyme inhibition; hit rate 0.17% among 330,000; AID 485367; O15648; Potency, µM (titrated, usually from 57.5 µM), for the others: at the highest dose activity, negative = inhibition, usual class: inhibitors; T. brucei PFK, ADP-Glo luminescence;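 further: 0% = uninhibited 1x PFK enzyme wells and -100% = no-enzyme wells; nearly all actives have a fitted effect of over 60% in size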
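1.25 nM PFK with 0.5 mM F6P and 0.1 mM ATP in 0.1 M TEA pH 8.0, 5 mM MgCl2, incubated 45 min at room temperature; ADP measured by ADP-Glo luminescence; compounds titrated up to 57 uM.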
GLP1R ag: agonists of human GLP-1 receptor. P43220. HEK293 GLP-1R CRE-luciferase, luminescence, 4-6 h; cells express a hypersensitive GLP-1R form. Potency, µM (doses to about 45.6 µM), without a hit: top-dose activation, most hits filed as activators. hit rate 0.007% among 380,000; further: % of control where 0% means no effect
Target sequence (P43220 whole entry, looked up): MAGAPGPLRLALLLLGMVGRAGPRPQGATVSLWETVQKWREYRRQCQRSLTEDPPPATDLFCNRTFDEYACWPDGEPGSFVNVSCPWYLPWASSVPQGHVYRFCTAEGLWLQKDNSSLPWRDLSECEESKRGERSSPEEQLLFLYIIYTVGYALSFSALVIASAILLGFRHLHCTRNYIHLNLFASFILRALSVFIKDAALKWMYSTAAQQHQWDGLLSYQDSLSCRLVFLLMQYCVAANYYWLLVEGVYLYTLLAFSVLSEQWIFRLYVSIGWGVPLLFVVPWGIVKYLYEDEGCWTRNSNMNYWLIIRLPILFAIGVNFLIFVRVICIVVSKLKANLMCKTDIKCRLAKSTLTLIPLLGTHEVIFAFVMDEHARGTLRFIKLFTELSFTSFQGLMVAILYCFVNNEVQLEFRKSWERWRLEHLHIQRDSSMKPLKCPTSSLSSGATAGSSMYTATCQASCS
Pin1 inhibitor: human Pin1 inhibition | Q13526 | Pin1 FP peptide displacement, HiFluor488, 10 min | Potency, µM (doses to about 115 µM), without a hit: top-dose activity, negative = inhibition, usual class: inhibitors | hit rate 0.009% among 390,000; active means well fitted inhibition curve with a large enough effect in the polarisation, with a control signal flat, not every such curve was filed as active; inconclusive means small, poorly fitted or top-dose-only effect, or effect the other way, or a change in a side signal; inactive means no such curve, though single readings can be large or run the other way; the % refers to the polarisation; further: on the % scale 0 is the no-effect control and ±100 the full control effect
PGK inhibitor: inhibitors of T. brucei phosphoglycerate kinase | hit rate 0.043% among 380,000 | P07378 | PGK/GAPDH coupled, Kinase-Glo luminescence, 60 min | AID 602233 | Potency, µM (series often up to 57.5 µM), for inactives: at the highest dose activity change, negative = inhibition, actives largely listed as inhibitors; further: on the % scale 0 is the no-effect control and ±100 the full control effect; nearly all actives have a fitted effect of over 60% in size
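Recombinant glycosomal PGK reaction used 1,3-bisphosphoglycerate generated in-well by GAPDH (100nM final) in 100mM TEA pH 7.6, 5mM MgCl2, 0.01% Tween-20. After 60 minutes at room temperature, ATP was read by Kinase-Glo Plus luminescence end-point.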
GLP1R inv ag: acts as inverse agonist at human GLP-1 receptor | P43220 | HEK293 GLP-1R CRE-luciferase, luminescence, 24 h; GLP-1R form is constitutively active | Potency, µM (highest dose often 38.3 µM), inactives show at the highest dose activity change, negative = inhibition, hits mostly inhibitors | hit rate 1.6% among 410,000 | AID 624417; further: on the % scale 0 is the no-effect control and ±100 the full control effect; nearly all actives have a fitted effect of over 55% in size
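HEK293 cells stably co-expressing a cAMP-responsive luciferase reporter and constitutively active GLP-1R were seeded, incubated 12 h, then exposed to compounds for 24 h at 37 C. Luminescence was read 12 min after detection reagent; inverse agonists lower signal.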
* marks the source's active call; other numbers are inactive results; i = inactive; ? = inconclusive; . = not tested or not shown; [ ] = remark or other dose. Sampled rows, rich in hits. Any-hit rate of the full collection: about 1.8%. Unless noted, the call rests on the fitted dose curve; in most records, active means well fitted curve in the direction sought with a large enough effect; inconclusive means small, poorly fitted or top-dose-only effect, or another doubt; inactive means no such curve, though single readings can be large; an effect the other way counts as inactive or inconclusive. Potency means the concentration at half of the fitted maximal effect.

SMILES	HEK293 tox	Tb PFK inh	GLP1R ag	Pin1 inhibitor	PGK inhibitor	GLP1R inv ag
COc1cc(C(CC(=O)NCc2ccccc2)N2Cc3ccccc3C2=O)cc(OC)c1OC (stereo not given)	3%	.	-10%	7%	-6%	42%
COCCN=C1Sc2nc3ccc(C)cc3cc2CN1Cc1cccs1	5%[7.66 µM]	-3%	17%	9%	-9%	?
CCN(CC)c1cc(C)c2cc(NC(=O)c3cccc(OC)c3)ccc2n1	-27%	.	0%	1%	7%	10µM*
O=C(Cn1ncn2nc(-c3cccs3)cc2c1=O)NCc1ccc(Cl)cc1	2%	.	.	-8%	14%	3%
COc1ccc(Cl)cc1NC(=O)C(C)N(C)Cc1ccc(C(F)(F)F)cc1 (stereo not given)	63%	1%	9%	10%	-5%	8.9µM*
COc1cccc(C(C)NC(=O)Nc2ccccc2Cl)c1 (stereo not given)	23%	7%	-1%	-7%	-3%	13µM*
C#CC(=O)N(c1cc(OC)ccc1OC)C(C(=O)NC1CCCC1)c1cccs1 (stereo not given)	5µM*	-5%	-42%	-1%	6%	7.9µM*
CC1CCN(CC(O)COC2CC(C)CCC2C(C)C)CC1 (stereo not given)	?	1%	-1%	2%	5%	-22%
CCCCN(CCCNC(=O)CN1N=C(c2ccc(C)cc2)CCC1=O)c1ccccc1	-5%	.	.	?	11%	13µM*
O=C(CC1SC(=Nc2ccccc2)N(CCc2c[nH]c3ccccc23)C1=O)Nc1ccccc1F (stereo not given)	?	0%	6%	?	4%	6.3µM*
Cc1ccc(NC(=O)N2CCN(c3nnc(C)c4c(C)n(-c5ccc(Cl)cc5)nc34)CC2)c(C)c1	-1%	.	.	-2%	.	-6%
O=C(NC1(Cc2ccccc2)CCN(CCCc2ccccc2)C1=O)c1ccccc1 (stereo not given)	-16%	8%	7%	-8%	i	11µM*
Cc1ccc2c(=O)cc(C(=O)Nc3sc4c(c3C(=O)NCC3CCCO3)CCCC4)oc2c1C (stereo not given)	9%	.	.	-4%	i	14%
Cc1cccc(NC(=O)CSc2nc3ccc(NC(=O)CCc4ccccc4)cc3s2)c1	-5%	.	.	17%	11%	-15%
O=c1c(O[C@@H]2O[C@H](CO)[C@@H](O)[C@H](O)[C@H]2O)c(-c2ccc(O)cc2)oc2cc(O)cc(O)c12	11%	0%	-1%	2%	-2%	6%
Cc1cccc(NC(=O)C2(C)CC3c4ccccc4C2c2ccccc23)c1C (stereo not given)	10%	11%	-14%	8%	10%	10µM*
COC(=O)c1[nH]c2cc(C)ccc2c1NC(=O)CN1CCN(c2ccccc2OC)CC1	-18%	1%	-2%	?	4%	3.2µM*
OC(CN1CCOCC1)c1ccc(F)cc1 (stereo not given)	1%	-1%	7%	-10%	.	7%
O=C(CCNS(=O)(=O)c1ccc(Br)cc1)NCCc1ccc(Cl)cc1	4%	-7%	5%	-3%	-9%	10µM*
CCN(CC)CCCNc1oc(-c2ccc(OC)c(OC)c2)nc1C#N	-9%	0%	-2%	-1%	-8%	?
CCN1CCN(c2cc(C)c3cc(NC(=S)N4CCOCC4)ccc3n2)CC1	?	-2%	2%	-2%	i	?
Cc1ccc(Cc2nc3ccccc3nc2SCC(=O)N2CCN(c3ccccc3)CC2)cc1	12%	.	.	7%	6%	3%
Cc1cc(Br)ccc1NC(=O)CN(C)C(=O)C1CCN(c2ncnc3sc(C)c(C)c23)CC1	-31%	.	-17%	26%	4%	3.2µM*
Cc1ccc(-c2nc3cc(C)c(Br)c(C)n3c2Cc2cccc(Cl)c2)cc1	3%	.	-1%	.	.	9%
